This note sets out measurements from PubChem BioAssay (NCATS).

Records with an inconclusive call do not appear. Values without a mark were called inactive. Calls of active or inactive are those of the source. The call rests on the fitted dose curve; in most records, active means well fitted inhibition curve with a large enough effect; inconclusive means small, poorly fitted or top-dose-only effect; inactive means flat fitted curve, though single readings scatter.

One assay concerns HB3. Briefly: qHTS profiling for inhibitors of Plasmodium falciparum proliferation (AID 504749). To be noted: P. falciparum in erythrocytes, SYBR Green DNA, 72 h; series mostly up to 28.7 µM. Put shortly: (§1)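 Readout was DNA-dye fluorescence from lysed cultures, ex 485/em 535 nm. Parasitized red cells had grown 72 h with compound; data scaled between 0.29 uM artemisinin and DMSO wells and corrected using vehicle-only plates.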

The test system of another assay is ICS. Described as above. To be noted: P. falciparum in erythrocytes, SYBR Green DNA, 72 h; series mostly up to 28.7 µM. Put shortly:
as §1

The subject of a further assay is JCK. Described as above. To be noted: P. falciparum in erythrocytes, SYBR Green DNA, 72 h; series mostly up to 28.7 µM. In a few lines: as §1
The test system of a further assay is N140. The description is as above. The following applies: P. falciparum in erythrocytes, SYBR Green DNA, 72 h; series mostly up to 28.7 µM. In a few lines: as §1
The test system of a further assay is P93_24. Described as above. The following applies: P. falciparum in erythrocytes, SYBR Green DNA, 72 h; series mostly up to 28.7 µM. In a few lines:
as §1

The subject of the next assay is P94_40. The assay is described as above. The following applies: P. falciparum in erythrocytes, SYBR Green DNA, 72 h; series mostly up to 28.7 µM. In a few lines: as §1
The next assay concerns PAD. The assay is described as above. The following applies: P. falciparum in erythrocytes, SYBR Green DNA, 72 h; series mostly up to 28.7 µM. Put shortly:
as §1

The test system of the next assay is PC15. The description is as above. To be noted: P. falciparum in erythrocytes, SYBR Green DNA, 72 h; series mostly up to 28.7 µM. Put shortly: as §1
A further assay deals with PC49. The description is as above. To be noted: P. falciparum in erythrocytes, SYBR Green DNA, 72 h; series mostly up to 28.7 µM. Put shortly: as §1
In a further assay the test system is SC27B. The assay is described as above. To be noted: P. falciparum in erythrocytes, SYBR Green DNA, 72 h; series mostly up to 28.7 µM. In a few lines: as §1
A further assay has as its system TAB109. Described as above. The following applies: P. falciparum in erythrocytes, SYBR Green DNA, 72 h; series mostly up to 28.7 µM. In a few lines:
as §1

A further assay concerns TAB113. The assay is described as above. The following applies: P. falciparum in erythrocytes, SYBR Green DNA, 72 h; series mostly up to 28.7 µM. Put shortly:
as §1

The subject of another assay is TAB165. The assay is described as above. To be noted: P. falciparum in erythrocytes, SYBR Green DNA, 72 h; series mostly up to 28.7 µM. Put shortly:
as §1

Another assay has as its system CRL-7250. Briefly: Cytotoxic Profiling of Annotated Libraries Using Quantitative High-Throughput Screening (AID 1296008). On max response: on the % scale 0 is the no-effect control and ±100 the full control effect. The following applies: Five cell lines viability, CellTiter-Glo ATP luminescence, 48-72 h; max response: hits give low values. In a few lines:
(§2)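 Cells exposed to compounds for 48 or 72 hr at 37 degrees Celsius. Viability read as ATP-coupled luminescence with CellTiter-Glo after 10 min at room temperature.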

For the next assay, the system named is HEK293. The description is as above. The following applies: Five cell lines viability, CellTiter-Glo ATP luminescence, 48-72 h; max response: hits give low values. In a few lines:
as §2

Another assay deals with HaCat. Described as above. To be noted: Five cell lines viability, CellTiter-Glo ATP luminescence, 48-72 h; max response: hits give low values. Put shortly: as §2
The subject of another assay is NIH3T3. The description is as above. To be noted: Five cell lines viability, CellTiter-Glo ATP luminescence, 48-72 h; max response: hits give low values. In a few lines:
as §2

The test system of another assay is PC26. Briefly: qHTS profiling for inhibitors of Plasmodium falciparum proliferation (AID 504749). To be noted: P. falciparum in erythrocytes, SYBR Green DNA, 72 h; series mostly up to 28.7 µM. In a few lines:
as §1

The next assay relates to W2. The description is as above. To be noted: P. falciparum in erythrocytes, SYBR Green DNA, 72 h; series mostly up to 28.7 µM. Put shortly:
as §1

A further assay has as its system KB-3-1. Put plainly: Cytotoxic Profiling of Annotated Libraries Using Quantitative High-Throughput Screening (AID 1296008). On max response: on the % scale 0 is the no-effect control and ±100 the full control effect. To be noted: Five cell lines viability, CellTiter-Glo ATP luminescence, 48-72 h; max response: hits give low values. In a few lines: as §2
Further: nearly all actives have a fitted effect of over 60% in size.
Potency means the concentration at half of the fitted maximal effect.

As for `C#C[C@]1(OC(C)=O)CC[C@H]2[C@@H]3CCC4=C/C(=N/O)CC[C@@H]4[C@H]3CC[C@@]21CC`, the Potency result with HB3, in the assay with ICS, in the assay on JCK, in the assay with N140, in the assay on P93_24 and in the assay on P94_40 was “inactive” each time. Also, the Potency result in the assay with PAD, with PC15, in the assay with PC49, with SC27B, in the assay with TAB109 and in the assay with TAB113 was “inactive” in each case. Besides, the Potency entry in the assay on TAB165 was “inactive”. The results for the max response in the assay on CRL-7250, in the assay with HaCat and with NIH3T3 were -7.16%, 2.29% and 2.39%, respectively. Moreover, the Potency with HEK293 was 13.3 µM (active).

In the case of `CC(=O)Nc1ncc([N+](=O)[O-])s1`, the Potency entry in the assay on HB3, with ICS, in the assay with JCK, in the assay on N140, in the assay with P93_24 and with P94_40 was “inactive” throughout. In addition, the Potency result in the assay with PAD, in the assay on PC15, in the assay on PC26, in the assay on PC49, with SC27B and with TAB109 was “inactive” in each case. For the same compound, the Potency entry in the assay with TAB113, with TAB165 and in the assay with W2 was “inactive” each time. Further, the max response with CRL-7250 is 2.19%; in the assay with HEK293 it was 0.687%; in the assay with HaCat, 4.2%; with NIH3T3, 4.2%.

In the case of `CCCCCCCCCCCCCC(=O)OC(C)C`, the Potency result in the assay with HB3, in the assay on ICS, in the assay with JCK, in the assay on N140, in the assay on P93_24 and in the assay with P94_40 was “inactive” each time. Moreover, the Potency entry with PAD, in the assay on PC15, with PC26, with PC49, with SC27B and with TAB109 was “inactive” throughout. Besides, the Potency entry in the assay on TAB113, in the assay on TAB165 and in the assay on W2 was “inactive” each time. Further, the max response was -4.95% with CRL-7250, -0.105% with HEK293, -4.71% in the assay with HaCat and 2.35% in the assay with NIH3T3.

Turning to `O=C(O)Cc1csc(-c2ccc(Cl)cc2)n1`, the Potency result with HB3, in the assay with ICS, with JCK, with N140, with P93_24 and in the assay with P94_40 was “inactive” in each case. Further, the Potency entry in the assay with PAD, in the assay with PC15, in the assay on PC26, in the assay on PC49, with SC27B and in the assay with TAB109 was “inactive” in each case. The Potency entry in the assay with TAB113, in the assay with TAB165 and with W2 was “inactive” in each case. The max response in the assay with CRL-7250 is -17.8%; in the assay with HEK293 it was -0.458%; in the assay with HaCat, -16.3%; with NIH3T3, 1.14%.

For `CC(C)Cn1cnc2c1c(=O)n(C)c(=O)n2C`, the Potency entry in the assay with HB3, with ICS, in the assay on JCK, with N140, in the assay on P93_24 and in the assay with P94_40 was “inactive” in each case. Moreover, the Potency entry with PAD, with PC15, with PC26, in the assay with PC49, with SC27B and with TAB109 was “inactive” each time. Also, the Potency entry in the assay with TAB113, with TAB165 and in the assay with W2 was “inactive” each time. In addition, in the assay on CRL-7250, the compound was called inactive. In addition, the max response is -0.637% in the assay with HEK293, -0.147% in the assay with HaCat and 1.58% in the assay on NIH3T3.

Regarding `NCc1ccccc1Sc1ccccc1CO`, the Potency result with HB3, in the assay on JCK, in the assay with PC49, in the assay with SC27B and in the assay with TAB113 was “inactive” each time. Moreover, the figures for the Potency with ICS and in the assay on W2 were 8.91 µM (active) and 4.78 µM (active), respectively. Moreover, the results for the max response in the assay on CRL-7250, with HEK293 and in the assay on HaCat were -5.17%, -7.72% and -3.87%, respectively. The outcome in the assay with NIH3T3 was inactive.

Turning to `COc1cc([C@H]2Oc3cc([C@H]4Oc5cc(O)cc(O)c5C(=O)[C@@H]4O)ccc3O[C@@H]2CO)ccc1O`, the Potency result in the assay with HB3, with JCK, in the assay on PC49 and in the assay with TAB109 was “inactive” in each case. Further, the Potency with ICS was 8.91 µM (active). Moreover, the compound was classed as inactive in the assay with CRL-7250. Besides, the values for the max response in the assay on HEK293, with HaCat and with KB-3-1 were -17.6%, -5.16% and 47.9%, respectively.

Consider `O=C(O)CCC(=O)Nc1ccc(S(=O)(=O)Nc2nccs2)cc1`, for which the Potency entry in the assay with HB3, with ICS, in the assay on JCK, with N140, in the assay on P93_24 and in the assay on P94_40 was “inactive” throughout. Besides, the Potency entry with PAD, in the assay with PC15, in the assay on PC26, in the assay with PC49, in the assay with SC27B and in the assay on TAB109 was “inactive” throughout. Further, the Potency result with TAB113, with TAB165 and in the assay with W2 was “inactive” in each case. Further, the max response was -7.17% in the assay on CRL-7250, -13.9% with HEK293, -28.4% in the assay with HaCat and -7.15% with NIH3T3.

On to `CCC1NC(=O)c2cc(S(N)(=O)=O)c(Cl)cc2N1` (configuration not stated), for which the max response with CRL-7250 was -0.729%; in the assay on HEK293, -0.132%; in the assay with HaCat, -3.39%; with NIH3T3, 3.38%.

Regarding `O=[N+]([O-])c1ccc(/C=N\O)o1`, the max response in the assay with CRL-7250 was -1.03%; in the assay with HEK293 it was -8.88%; in the assay with HaCat it was 1.07%; in the assay with NIH3T3, -18.1%.

In the case of `Clc1cccc(C(c2ccc3nc[nH]c3c2)n2ccnc2)c1` (configuration not stated), the Potency was 5.62 µM (active) in the assay on ICS; 10 µM (active) in the assay with N140; 7.08 µM (active) with P93_24; 12.6 µM (active) in the assay on PC15; 10 µM (active) with SC27B; 7.94 µM (active) in the assay with TAB165. Also, the Potency entry in the assay on JCK and in the assay with PC49 was “inactive” each time. Further, the max response with CRL-7250 was -3.34%; in the assay with HEK293 it was 1.25%; in the assay with HaCat it was -3.24%; in the assay on KB-3-1 it was 11.8%; with NIH3T3 it was -0.487%.

For the compound `COc1cc(O)c(C(=O)c2ccccc2)cc1S(=O)(=O)O`, the Potency in the assay with ICS was 3.55 µM (active); with W2 it was 7.57 µM (active). Further, the Potency entry with JCK, with PC49 and in the assay on SC27B was “inactive” in each case. Further, the max response in the assay on CRL-7250 was 1.74%; with HEK293, -6.68%; with HaCat, -4.69%; in the assay on KB-3-1 it was -4.48%; with NIH3T3, 1.08%.

As to `CC(=O)Nc1ccc(OCC(O)CNC(C)C)cc1` (configuration not stated), the Potency result in the assay with HB3, in the assay with ICS, with JCK, in the assay with N140, in the assay with P93_24 and in the assay on P94_40 was “inactive” each time. The Potency entry in the assay on PAD, in the assay with PC15, with PC26, in the assay on PC49, in the assay with SC27B and in the assay with TAB109 was “inactive” throughout. Moreover, the Potency result with TAB113, with TAB165 and in the assay with W2 was “inactive” each time. Further, the figures for the max response with CRL-7250, in the assay on HEK293 and in the assay with NIH3T3 were -5.23%, 4.87% and -0.995%, respectively. For the same compound, the outcome with HaCat was inactive.

Regarding `CCOC(=O)c1ccc(N)cc1`, the Potency entry with HB3, in the assay on ICS, in the assay with JCK, in the assay on N140, in the assay with P93_24 and in the assay with P94_40 was “inactive” throughout. For the same compound, the Potency result in the assay on PAD, in the assay with PC15, with PC26, in the assay on PC49, in the assay with SC27B and with TAB109 was “inactive” each time. In addition, the Potency entry in the assay with TAB113, in the assay with TAB165 and in the assay with W2 was “inactive” throughout. In addition, the max response is -8.72% with CRL-7250, -24% in the assay on HEK293, -25.3% with HaCat and -0.465% in the assay with NIH3T3.

With `CN1CCN(CCC(=O)N2c3ccccc3Sc3ccc(C(F)(F)F)cc32)CC1`, the Potency entry with HB3, in the assay with JCK, with P94_40, in the assay on SC27B and in the assay on TAB113 was “inactive” each time. The Potency was 7.08 µM (active) with ICS, 4.26 µM (active) with W2, 15 µM (active) in the assay on CRL-7250 and 23.7 µM (active) in the assay on HEK293. For the same compound, the outcome with HaCat was inactive. Also, in the assay with KB-3-1, the max response was 5.81%.
